# In ChEMBL document CHEMBL2218924, “A broad activity screen in support of a chemogenomic map for kinase signalling research and drug discovery” (Biochem J, 2013):
# Tests used:
# [1] = target: T1, Serine/threonine-protein kinase TBK1 (Homo sapiens) (UniProt Q9UHD2); conditions: at 10 µM
# T1 sequence (whole entry): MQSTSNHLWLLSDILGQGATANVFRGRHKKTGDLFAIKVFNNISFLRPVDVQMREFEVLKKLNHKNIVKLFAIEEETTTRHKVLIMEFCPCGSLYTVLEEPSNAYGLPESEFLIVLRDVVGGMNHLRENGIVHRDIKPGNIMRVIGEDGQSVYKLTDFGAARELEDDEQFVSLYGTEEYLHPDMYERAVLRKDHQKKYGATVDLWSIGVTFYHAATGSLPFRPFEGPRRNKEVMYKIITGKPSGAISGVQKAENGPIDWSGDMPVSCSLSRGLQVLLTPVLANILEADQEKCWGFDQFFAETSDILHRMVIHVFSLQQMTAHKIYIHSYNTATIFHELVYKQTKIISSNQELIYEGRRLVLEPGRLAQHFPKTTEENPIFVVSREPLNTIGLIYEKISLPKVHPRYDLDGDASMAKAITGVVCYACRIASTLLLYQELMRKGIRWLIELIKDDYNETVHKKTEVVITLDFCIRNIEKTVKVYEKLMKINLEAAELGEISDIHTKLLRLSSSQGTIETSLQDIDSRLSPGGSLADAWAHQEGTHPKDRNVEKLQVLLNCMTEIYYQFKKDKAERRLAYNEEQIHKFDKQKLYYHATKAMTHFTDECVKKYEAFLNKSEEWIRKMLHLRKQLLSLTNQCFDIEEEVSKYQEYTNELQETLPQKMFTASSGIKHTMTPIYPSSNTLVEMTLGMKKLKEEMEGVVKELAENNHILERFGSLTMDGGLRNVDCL
# [2] = target: T2, TGF-beta receptor type-1 (Homo sapiens) (UniProt P36897); conditions: at 1 µM
# T2 sequence (whole entry): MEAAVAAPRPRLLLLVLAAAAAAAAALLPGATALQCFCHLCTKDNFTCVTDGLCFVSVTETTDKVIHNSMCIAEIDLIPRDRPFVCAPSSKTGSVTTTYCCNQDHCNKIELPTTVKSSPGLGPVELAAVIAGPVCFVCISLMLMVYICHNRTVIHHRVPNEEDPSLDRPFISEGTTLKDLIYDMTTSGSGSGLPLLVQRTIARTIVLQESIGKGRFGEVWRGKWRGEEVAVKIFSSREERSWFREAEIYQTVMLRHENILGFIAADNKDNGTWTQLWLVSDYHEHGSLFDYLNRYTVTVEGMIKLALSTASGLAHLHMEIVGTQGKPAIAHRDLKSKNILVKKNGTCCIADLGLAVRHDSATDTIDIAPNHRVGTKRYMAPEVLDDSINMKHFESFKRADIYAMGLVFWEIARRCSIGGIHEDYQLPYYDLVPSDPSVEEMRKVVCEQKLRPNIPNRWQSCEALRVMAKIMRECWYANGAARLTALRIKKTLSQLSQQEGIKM
# [3] = target: T2, TGF-beta receptor type-1 (Homo sapiens); conditions: at 10 µM
# [4] = target: T3, Inhibitor of nuclear factor kappa-B kinase subunit alpha (Homo sapiens) (UniProt O15111); conditions: at 1 µM
# T3 sequence (whole entry): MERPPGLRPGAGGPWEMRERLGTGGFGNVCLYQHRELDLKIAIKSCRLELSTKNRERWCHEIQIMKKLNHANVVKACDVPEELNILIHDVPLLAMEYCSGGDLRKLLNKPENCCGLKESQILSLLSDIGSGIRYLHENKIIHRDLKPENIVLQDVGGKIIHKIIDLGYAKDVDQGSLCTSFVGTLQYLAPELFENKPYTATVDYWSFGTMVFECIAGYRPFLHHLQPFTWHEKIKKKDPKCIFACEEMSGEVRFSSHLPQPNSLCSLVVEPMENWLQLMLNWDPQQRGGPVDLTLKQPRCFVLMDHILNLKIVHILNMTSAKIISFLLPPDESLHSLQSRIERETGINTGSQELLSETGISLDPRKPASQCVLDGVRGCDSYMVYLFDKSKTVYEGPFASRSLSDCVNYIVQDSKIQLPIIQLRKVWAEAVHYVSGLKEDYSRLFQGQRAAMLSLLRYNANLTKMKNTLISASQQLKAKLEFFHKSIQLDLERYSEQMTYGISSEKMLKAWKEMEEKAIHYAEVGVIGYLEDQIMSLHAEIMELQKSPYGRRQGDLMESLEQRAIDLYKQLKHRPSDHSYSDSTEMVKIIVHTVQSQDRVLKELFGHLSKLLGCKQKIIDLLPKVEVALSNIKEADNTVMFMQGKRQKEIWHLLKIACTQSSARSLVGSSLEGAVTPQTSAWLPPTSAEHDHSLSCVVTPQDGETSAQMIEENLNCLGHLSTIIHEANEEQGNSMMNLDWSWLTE
# [5] = target: T3, Inhibitor of nuclear factor kappa-B kinase subunit alpha (Homo sapiens); conditions: at 10 µM
# [6] = target: Insulin receptor (Homo sapiens) (UniProt P06213); conditions: at 1 µM
# Sequence of Insulin receptor (Homo sapiens) (P06213 28-758 limits assumed): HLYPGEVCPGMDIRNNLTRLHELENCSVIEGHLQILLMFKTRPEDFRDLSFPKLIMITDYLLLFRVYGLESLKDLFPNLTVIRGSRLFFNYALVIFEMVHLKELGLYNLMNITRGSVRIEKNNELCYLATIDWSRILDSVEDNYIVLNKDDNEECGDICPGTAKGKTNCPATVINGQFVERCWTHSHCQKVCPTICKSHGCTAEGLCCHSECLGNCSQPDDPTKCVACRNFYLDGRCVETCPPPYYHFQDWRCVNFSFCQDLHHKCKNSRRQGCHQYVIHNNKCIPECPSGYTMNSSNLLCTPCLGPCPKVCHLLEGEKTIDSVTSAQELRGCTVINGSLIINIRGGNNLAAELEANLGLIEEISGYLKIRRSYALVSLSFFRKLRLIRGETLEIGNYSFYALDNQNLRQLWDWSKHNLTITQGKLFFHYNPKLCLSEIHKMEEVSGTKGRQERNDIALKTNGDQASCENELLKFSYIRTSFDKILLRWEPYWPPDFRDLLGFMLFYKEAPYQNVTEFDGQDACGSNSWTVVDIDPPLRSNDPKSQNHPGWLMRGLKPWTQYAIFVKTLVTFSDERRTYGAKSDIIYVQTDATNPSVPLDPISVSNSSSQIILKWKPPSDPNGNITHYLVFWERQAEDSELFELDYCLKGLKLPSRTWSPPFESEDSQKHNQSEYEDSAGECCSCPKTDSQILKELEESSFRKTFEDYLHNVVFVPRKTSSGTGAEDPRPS
# Sequence of Insulin receptor (Homo sapiens) (P06213 763-1382 limits assumed): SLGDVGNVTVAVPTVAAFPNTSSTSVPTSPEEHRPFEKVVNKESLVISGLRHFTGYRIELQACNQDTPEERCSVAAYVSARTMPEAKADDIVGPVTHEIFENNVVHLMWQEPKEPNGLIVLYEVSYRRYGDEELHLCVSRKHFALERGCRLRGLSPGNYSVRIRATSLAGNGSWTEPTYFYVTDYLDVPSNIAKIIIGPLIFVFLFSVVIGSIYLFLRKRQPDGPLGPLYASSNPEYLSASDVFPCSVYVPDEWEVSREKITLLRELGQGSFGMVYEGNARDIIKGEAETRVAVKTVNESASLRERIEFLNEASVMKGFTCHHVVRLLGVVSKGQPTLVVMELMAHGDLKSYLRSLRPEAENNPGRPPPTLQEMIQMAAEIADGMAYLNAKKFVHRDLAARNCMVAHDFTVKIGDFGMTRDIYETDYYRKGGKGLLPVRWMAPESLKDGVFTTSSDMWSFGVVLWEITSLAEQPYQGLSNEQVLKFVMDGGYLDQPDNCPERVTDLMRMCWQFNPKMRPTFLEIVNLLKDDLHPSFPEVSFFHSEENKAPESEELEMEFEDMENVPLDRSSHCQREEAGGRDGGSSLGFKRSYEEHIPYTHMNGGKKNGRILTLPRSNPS
# [7] = target: Insulin receptor (Homo sapiens) (UniProt P06213); conditions: at 10 µM
# [8] = target: Insulin receptor (Homo sapiens) (UniProt P06213); conditions: at 1 µM; remark: listed apart in the source
# [9] = target: Insulin receptor (Homo sapiens) (UniProt P06213); conditions: at 10 µM; remark: listed apart in the source
# [10] = target: T4, Interleukin-1 receptor-associated kinase 4 (Homo sapiens) (UniProt Q9NWZ3); conditions: at 1 µM
# T4 sequence (whole entry): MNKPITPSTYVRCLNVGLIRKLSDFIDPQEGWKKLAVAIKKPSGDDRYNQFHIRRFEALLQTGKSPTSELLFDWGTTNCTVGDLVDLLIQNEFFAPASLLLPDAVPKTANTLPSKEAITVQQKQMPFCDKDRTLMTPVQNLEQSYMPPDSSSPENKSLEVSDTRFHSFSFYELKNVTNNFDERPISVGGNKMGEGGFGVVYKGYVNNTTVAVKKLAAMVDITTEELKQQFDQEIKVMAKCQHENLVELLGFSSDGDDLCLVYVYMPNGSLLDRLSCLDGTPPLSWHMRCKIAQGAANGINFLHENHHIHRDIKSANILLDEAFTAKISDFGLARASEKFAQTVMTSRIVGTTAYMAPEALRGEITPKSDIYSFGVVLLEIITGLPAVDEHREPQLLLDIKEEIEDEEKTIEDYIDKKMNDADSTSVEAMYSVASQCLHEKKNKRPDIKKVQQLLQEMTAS
# [11] = target: T4, Interleukin-1 receptor-associated kinase 4 (Homo sapiens); conditions: at 10 µM
# [12] = target: T5, Tyrosine-protein kinase ITK/TSK (Homo sapiens) (UniProt Q08881); conditions: at 1 µM
# T5 sequence (whole entry): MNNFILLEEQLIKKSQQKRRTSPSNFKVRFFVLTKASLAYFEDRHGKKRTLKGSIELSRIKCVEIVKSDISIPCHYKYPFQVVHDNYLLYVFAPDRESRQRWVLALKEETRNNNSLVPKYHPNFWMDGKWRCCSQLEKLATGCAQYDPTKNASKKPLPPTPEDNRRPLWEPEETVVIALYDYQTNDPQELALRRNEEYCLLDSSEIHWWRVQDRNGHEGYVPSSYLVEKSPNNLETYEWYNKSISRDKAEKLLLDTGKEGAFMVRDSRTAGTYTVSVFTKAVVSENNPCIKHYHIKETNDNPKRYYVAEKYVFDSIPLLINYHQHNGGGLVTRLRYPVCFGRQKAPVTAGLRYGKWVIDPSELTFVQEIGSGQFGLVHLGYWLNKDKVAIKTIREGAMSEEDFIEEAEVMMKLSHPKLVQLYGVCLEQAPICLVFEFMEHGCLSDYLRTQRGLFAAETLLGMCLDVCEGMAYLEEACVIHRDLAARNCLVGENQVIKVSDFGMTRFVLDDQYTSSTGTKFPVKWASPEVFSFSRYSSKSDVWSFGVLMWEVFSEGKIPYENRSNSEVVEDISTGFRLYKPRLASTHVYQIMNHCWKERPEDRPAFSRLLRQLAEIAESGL
# [13] = target: Insulin-like growth factor 1 receptor (Homo sapiens) (UniProt P08069); conditions: at 1 µM
# Sequence of Insulin-like growth factor 1 receptor (Homo sapiens) (P08069 31-736 limits assumed): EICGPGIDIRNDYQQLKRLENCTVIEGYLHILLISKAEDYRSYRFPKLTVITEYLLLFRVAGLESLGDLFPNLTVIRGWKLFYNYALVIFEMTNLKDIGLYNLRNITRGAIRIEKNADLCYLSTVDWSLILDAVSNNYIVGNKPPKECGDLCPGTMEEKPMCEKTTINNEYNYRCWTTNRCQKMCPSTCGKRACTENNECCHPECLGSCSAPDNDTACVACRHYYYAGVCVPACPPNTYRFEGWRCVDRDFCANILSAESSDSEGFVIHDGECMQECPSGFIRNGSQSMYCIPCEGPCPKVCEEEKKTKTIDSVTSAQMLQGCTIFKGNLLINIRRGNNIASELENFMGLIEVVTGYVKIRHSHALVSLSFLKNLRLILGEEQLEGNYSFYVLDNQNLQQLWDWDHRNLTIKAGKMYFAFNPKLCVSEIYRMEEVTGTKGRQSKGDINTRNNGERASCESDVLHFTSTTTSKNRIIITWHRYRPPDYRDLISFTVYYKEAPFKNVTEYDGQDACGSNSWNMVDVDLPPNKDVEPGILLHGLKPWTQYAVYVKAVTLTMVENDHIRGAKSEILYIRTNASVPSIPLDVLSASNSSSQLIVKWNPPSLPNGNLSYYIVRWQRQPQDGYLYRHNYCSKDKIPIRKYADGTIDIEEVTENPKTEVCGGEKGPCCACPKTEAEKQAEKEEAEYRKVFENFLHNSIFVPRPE
# Sequence of Insulin-like growth factor 1 receptor (Homo sapiens) (P08069 741-1367 limits assumed): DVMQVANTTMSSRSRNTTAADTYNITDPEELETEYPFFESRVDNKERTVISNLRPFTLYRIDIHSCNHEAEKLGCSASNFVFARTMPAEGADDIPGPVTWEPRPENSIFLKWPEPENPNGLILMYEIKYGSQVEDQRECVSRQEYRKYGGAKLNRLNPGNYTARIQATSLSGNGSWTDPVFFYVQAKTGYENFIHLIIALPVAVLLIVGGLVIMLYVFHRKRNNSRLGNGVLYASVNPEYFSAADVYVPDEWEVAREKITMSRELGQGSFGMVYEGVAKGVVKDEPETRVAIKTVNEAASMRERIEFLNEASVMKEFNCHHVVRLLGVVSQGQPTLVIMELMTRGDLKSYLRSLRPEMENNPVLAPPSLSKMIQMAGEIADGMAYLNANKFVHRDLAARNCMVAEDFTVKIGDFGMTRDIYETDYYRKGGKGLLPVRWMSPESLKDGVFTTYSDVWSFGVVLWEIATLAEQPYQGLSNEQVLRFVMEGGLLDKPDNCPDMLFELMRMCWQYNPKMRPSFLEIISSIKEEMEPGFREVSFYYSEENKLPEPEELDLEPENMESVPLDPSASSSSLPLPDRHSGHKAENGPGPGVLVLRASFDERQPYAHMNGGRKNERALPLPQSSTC
# [14] = target: Insulin-like growth factor 1 receptor (Homo sapiens) (UniProt P08069); conditions: at 10 µM
# [15] = target: Interleukin-1 receptor-associated kinase 1 (Homo sapiens) (UniProt P51617); conditions: at 1 µM
# Sequence of Interleukin-1 receptor-associated kinase 1 (Homo sapiens) (P51617 whole entry, looked up): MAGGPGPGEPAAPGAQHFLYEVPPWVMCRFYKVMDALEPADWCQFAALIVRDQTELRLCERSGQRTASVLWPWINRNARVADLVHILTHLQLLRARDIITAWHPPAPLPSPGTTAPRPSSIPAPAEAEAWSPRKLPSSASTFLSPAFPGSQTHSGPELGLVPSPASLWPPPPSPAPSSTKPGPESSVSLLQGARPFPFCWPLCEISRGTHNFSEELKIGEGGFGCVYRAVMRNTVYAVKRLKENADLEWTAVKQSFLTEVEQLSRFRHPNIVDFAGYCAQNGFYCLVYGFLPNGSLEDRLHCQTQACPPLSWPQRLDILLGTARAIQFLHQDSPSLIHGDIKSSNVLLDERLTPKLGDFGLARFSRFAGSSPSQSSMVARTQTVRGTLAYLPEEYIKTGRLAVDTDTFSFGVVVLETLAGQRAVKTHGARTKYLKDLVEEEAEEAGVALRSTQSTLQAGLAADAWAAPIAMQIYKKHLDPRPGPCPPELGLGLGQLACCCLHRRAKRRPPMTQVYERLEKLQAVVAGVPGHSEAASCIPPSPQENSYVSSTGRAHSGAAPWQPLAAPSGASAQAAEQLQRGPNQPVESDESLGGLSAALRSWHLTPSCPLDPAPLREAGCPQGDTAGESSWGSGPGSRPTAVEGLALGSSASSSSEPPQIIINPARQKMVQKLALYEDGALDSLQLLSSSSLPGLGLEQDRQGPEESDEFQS
# [16] = target: Interleukin-1 receptor-associated kinase 1 (Homo sapiens) (UniProt P51617); conditions: at 10 µM
# [17] = target: Insulin receptor-related protein (Homo sapiens) (UniProt P14616); conditions: at 1 µM
# Sequence of Insulin receptor-related protein (Homo sapiens) (P14616 27-742 limits assumed): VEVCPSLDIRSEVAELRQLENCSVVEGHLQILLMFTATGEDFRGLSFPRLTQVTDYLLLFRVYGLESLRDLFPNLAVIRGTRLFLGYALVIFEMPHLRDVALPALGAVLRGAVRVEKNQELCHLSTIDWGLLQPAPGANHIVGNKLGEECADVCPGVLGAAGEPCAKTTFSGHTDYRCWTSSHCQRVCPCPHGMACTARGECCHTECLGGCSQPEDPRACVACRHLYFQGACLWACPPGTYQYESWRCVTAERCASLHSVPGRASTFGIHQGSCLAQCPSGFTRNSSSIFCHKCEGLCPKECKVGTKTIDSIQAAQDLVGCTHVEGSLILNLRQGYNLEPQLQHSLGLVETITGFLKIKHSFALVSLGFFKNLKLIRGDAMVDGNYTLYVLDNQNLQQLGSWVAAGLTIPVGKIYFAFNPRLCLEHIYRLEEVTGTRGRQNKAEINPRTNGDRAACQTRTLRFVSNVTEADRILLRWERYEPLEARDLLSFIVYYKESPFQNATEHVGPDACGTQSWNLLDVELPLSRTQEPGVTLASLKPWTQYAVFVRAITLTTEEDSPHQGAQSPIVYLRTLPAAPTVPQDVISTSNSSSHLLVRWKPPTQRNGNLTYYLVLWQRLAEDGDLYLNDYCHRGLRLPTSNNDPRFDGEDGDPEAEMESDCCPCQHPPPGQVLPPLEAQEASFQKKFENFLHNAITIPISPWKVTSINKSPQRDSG
# Sequence of Insulin receptor-related protein (Homo sapiens) (P14616 747-1297 limits assumed): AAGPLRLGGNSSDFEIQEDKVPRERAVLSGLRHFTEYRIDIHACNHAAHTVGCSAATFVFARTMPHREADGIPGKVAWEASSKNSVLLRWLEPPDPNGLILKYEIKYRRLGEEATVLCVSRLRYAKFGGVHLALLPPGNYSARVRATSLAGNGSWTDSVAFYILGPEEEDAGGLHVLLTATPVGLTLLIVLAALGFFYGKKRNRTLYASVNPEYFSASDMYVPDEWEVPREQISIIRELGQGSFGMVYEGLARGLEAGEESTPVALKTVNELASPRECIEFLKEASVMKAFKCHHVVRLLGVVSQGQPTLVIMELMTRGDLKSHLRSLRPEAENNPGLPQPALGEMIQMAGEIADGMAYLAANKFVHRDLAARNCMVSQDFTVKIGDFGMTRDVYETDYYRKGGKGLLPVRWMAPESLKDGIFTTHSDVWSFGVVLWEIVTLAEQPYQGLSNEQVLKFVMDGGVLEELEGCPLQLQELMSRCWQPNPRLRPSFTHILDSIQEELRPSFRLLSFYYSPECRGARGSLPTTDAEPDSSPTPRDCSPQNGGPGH
# [18] = target: Insulin receptor-related protein (Homo sapiens) (UniProt P14616); conditions: at 10 µM
Structure (SMILES),residual activity [1] [%],residual activity [2] [%],residual activity [3] [%],residual activity [4] [%],residual activity [5] [%],residual activity [6] [%],residual activity [7] [%],residual activity [8] [%],residual activity [9] [%],residual activity [10] [%],residual activity [11] [%],residual activity [12] [%],residual activity [13] [%],residual activity [14] [%],residual activity [15] [%],residual activity [16] [%],residual activity [17] [%],residual activity [18] [%]
Cn1sc(=O)n(Cc2ccccc2)c1=O,55,77,72,91,93,93,82,96,93,74,76,97,–,–,–,–,–,–
COc1ccc2c(c1)c(C1=C(c3c[nH]c4ccccc34)C(=O)NC1=O)cn2CCCN(C)C,24,69,49,80,64,100,73,97,71,–,–,101,101,82,81,75,122,67
O=C(c1ccccc1)c1ccc(N2CCOCC2)cc1O,77,95,99,–,–,–,–,–,–,117,93,–,–,93,–,89,131,75
